In all, about 340,000 compounds went through this assay and about 2,100 (0.62%) were called active.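 The calls were made as follows: active = first-screen hits whose inhibition reached a set limit at any dose in the follow-up dose series; inconclusive = inhibition above the set first-screen limit but never retested; inactive = the rest.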 Not all results are given here. Results with a measured potency or affinity are listed apart.
Biological target: Rac GTPase-activating protein 1 (Homo sapiens) (UniProt Q9H0H5)
Sequence (Q9H0H5 whole entry, looked up): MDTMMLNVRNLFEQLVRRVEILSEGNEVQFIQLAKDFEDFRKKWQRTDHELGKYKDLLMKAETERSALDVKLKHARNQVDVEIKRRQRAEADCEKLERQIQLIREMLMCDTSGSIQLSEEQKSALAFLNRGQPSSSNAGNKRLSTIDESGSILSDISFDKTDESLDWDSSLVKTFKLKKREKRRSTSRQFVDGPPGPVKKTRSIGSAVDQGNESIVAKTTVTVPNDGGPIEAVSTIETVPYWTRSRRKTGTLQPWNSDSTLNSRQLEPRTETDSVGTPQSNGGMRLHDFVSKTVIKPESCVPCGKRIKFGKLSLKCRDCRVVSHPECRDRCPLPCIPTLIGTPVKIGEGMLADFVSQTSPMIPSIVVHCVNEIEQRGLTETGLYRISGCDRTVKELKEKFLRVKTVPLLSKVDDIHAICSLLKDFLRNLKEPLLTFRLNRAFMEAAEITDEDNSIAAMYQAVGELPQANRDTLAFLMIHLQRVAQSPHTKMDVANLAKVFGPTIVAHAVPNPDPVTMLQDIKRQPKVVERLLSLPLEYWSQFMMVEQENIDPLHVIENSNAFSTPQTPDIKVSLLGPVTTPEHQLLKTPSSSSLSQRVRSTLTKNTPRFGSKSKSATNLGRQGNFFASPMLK
Test: MgcRacGAP GTPase-activating activity inhibitors, confirmation, biochemical, ADP Hunter fluorescence, primary and confirmatory (AID 624330);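 also: fluorescence reports GDP produced by GAP-driven GTP hydrolysis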
Details: MgcRacGAP-stimulated Rac1 GTP hydrolysis, at 30 µM, stronger effect = higher value, GST-tagged Rac1 F28L mutant substrate

SMILES | inhibition
Clc1ccc(-c2csc(Nc3ccccc3)[n+]2Cc2ccco2)c(Cl)c1 | 4.62% (inactive)
COC(=O)c1c(C(=O)OC)c2ccccn2c1C(=O)c1ccc([N+](=O)[O-])cc1 | -6.01% (inactive)
Nc1ccc(-c2nc3cc(N)ccc3s2)cc1 | 7.4% (inactive)
Nc1ccc2nc(-c3ccccc3)sc2c1 | 4.03% (inactive)
Cc1nc2ccc(N)cc2s1 | 5.78% (inactive)
Nc1cccc(-c2nc3ccc(N)cc3s2)c1 | 10.5% (inactive)
Nc1ccc2sc(N)nc2c1 | 19.6% (inactive)
Nc1nc2ccc(Br)cc2s1 | 1.67% (inactive)
COc1cccc(NC(=O)CN(C)C(=O)/C=C/c2ccc3ccccc3n2)c1 | 0.53% (inactive)
COc1ccc(-c2nc(N3CCOCC3)nc3n[nH]c(N)c23)cc1 | -3.94% (inactive)
COc1ccc(CCN(C)C2CCCN(S(=O)(=O)c3ccccc3)C2)cc1OC (stereo unspecified) | 10.3% (inactive)
O=C(CSc1ncn[nH]1)Nc1ccc(Cl)c(Cl)c1 | 12.3% (inactive)
O=C(O)/C=C/C(=O)Nc1ccc(OCc2ccccc2)cc1 | 11.5% (inactive)
CCOc1[nH]n(-c2ccc(Cl)cc2)c(=O)c1C=NCc1cccnc1 | 7.22% (inactive)
CC1CCC/C(=C\Nc2ccc(C(=O)O)cc2)C1=O (stereo unspecified) | -1.76% (inactive)
O=C1OCCC1=Cc1ccccc1 | -4.26% (inactive)
O=C1OCC/C1=C\c1ccccc1 | 5.73% (inactive)
CC1CCCC(=C\c2ccccc2)/C1=N/O (stereo unspecified) | 9.75% (inactive)
O=C(NC1CCS(=O)(=O)C1)c1cnccn1 (stereo unspecified) | 6.19% (inactive)
O=C(c1scc2c1CCCC2)N1CCOCC1 | 5.17% (inactive)
O=C(Nn1c(-c2ccc(Br)cc2)nc2ccccc2c1=O)c1cccnc1 | 2.47% (inactive)
CCCN(CCC)CC(O)CN1C(=O)NC(C)(C)C1=O (stereo unspecified) | -0.64% (inactive)
COc1ccc(C(=O)CSc2nnc(-c3cccnc3)n2Cc2ccco2)cc1 | 9.77% (inactive)
CCCCn1c(N)nc2ccccc21 | 1.51% (inactive)
CCCCC(=O)NCc1ccc2c(c1)cc(C)n2C | 7.65% (inactive)
Cc1ccc(N2CC(C(=O)NC(C)CCc3ccccc3)CC2=O)cc1 (stereo unspecified) | 1.14% (inactive)

SMILES | inhibition
Cc1cc(OCn2ccc(C(=O)O)n2)ccc1Cl | 15.5% (inactive)
CCNC(=S)N1CCN(Cc2ccc3c(c2)OCO3)CC1 | 3.54% (inactive)
CCCNC(=S)N1CCN(Cc2ccc3c(c2)OCO3)CC1 | 23.5% (inactive)
O=C(c1ccccc1)c1ccccc1C(=O)N1CCN(Cc2ccccc2F)CC1 | 15.4% (inactive)
O=C(O)c1ccccc1C(=O)N1CCN(Cc2ccc3c(c2)OCO3)CC1 | 6.42% (inactive)
O=C(c1cccc2ccccc12)N1CCN(Cc2ccccc2F)CC1 | 30.9% (inactive)
O=C(c1ccccc1Cl)N1CCN(Cc2ccc3c(c2)OCO3)CC1 | 1.05% (inactive)
O=C(/C=C/c1cccc(F)c1)N1CCN(c2ccccn2)CC1 | 6.78% (inactive)
CCOc1ccc(OCCC(=O)Nc2ccc(N3CCOCC3)cc2N2CCOCC2)cc1 | 4.37% (inactive)
COC(=O)c1ccsc1NC(=O)CN1CCN(c2ncccn2)CC1 | -6.48% (inactive)
O=C(CSc1nc2ncc(Cl)cc2[nH]1)N1CCC(Cc2ccccc2)CC1 | 5.18% (inactive)
O=C(COc1ccccc1[N+](=O)[O-])Nc1cccc(Cl)c1N1CCOCC1 | 9.17% (inactive)
COc1cc(OC)c(OC)cc1CNc1cc(C)ccc1OC | 14.2% (inactive)
COc1cccc(CNc2nn[nH]n2)c1OC | 3.59% (inactive)
COc1ccc(CNc2cc(C)ccc2C)c(OC)c1OC | 14.2% (inactive)
COc1ccccc1CNc1cc(-c2ccccc2)ccc1OC | 7.7% (inactive)
COc1ccccc1CNc1cc(C)ccc1C | -1.27% (inactive)
COc1cc(CNc2cc(C)ccc2C)cc(OC)c1OC | 6.31% (inactive)
O=C(c1nn2c(C(F)(F)F)cc(-c3ccccc3)nc2c1Cl)N1CCN2CCCC2C1 (stereo unspecified) | 3.99% (inactive)
CC(C)c1ccc(NC(=O)NC2CCN(CC(=O)Nc3cccc4ccccc34)CC2)cc1 | 13.1% (inactive)
CNC(=O)C[C@H]1C(=O)N(C2CCCCC2)C[C@@H]1CSC | 16.8% (inactive)
Cc1ccccc1Nc1ncnc2c1cnn2C | 12.2% (inactive)
O=C(c1ccc(Cl)c(S(=O)(=O)N2CCOCC2)c1)N1CCCC1 | 3.9% (inactive)
O=C(N1CCCCC1)N1CCN(S(=O)(=O)c2ccc(Cl)cc2)CC1 | 4.45% (inactive)
C=CCNc1nc2c3ccccc3n(C(C)=O)c2s1 | 24.6% (inactive)
CC(=O)n1c2ccccc2c2nc(NC(C)C)sc21 | 5.24% (inactive)

SMILES | inhibition
COc1cc(C(=O)NCc2nnc(SCC(=O)N3CCCCC3)o2)cc(OC)c1OC | 6.92% (inactive)
CC1=C/C(=C(/c2ccc(O)c(C)c2)c2ccccc2S(=O)(=O)O)C=CC1=O | 19.7% (inactive)
CC1=C/C(=C(\c2ccc(O)c(C)c2)c2ccccc2S(=O)(=O)O)C=CC1=O | 3.41% (inactive)
Cc1cc(C(=O)CS(=O)(=O)c2ccccc2)cc(C)c1O | 10.7% (inactive)
CC1=CC(=O)C=C/C1=C(/c1ccc(O)cc1C)c1ccccc1S(=O)(=O)O | 9.36% (inactive)
COc1cc(OC)cc(C(C(=O)NCc2ccccc2)N(Cc2ccco2)C(=O)c2ccno2)c1 (stereo unspecified) | 5.98% (inactive)
CCc1cc2c(C)ccc(C)c2nc1SCC(=O)Nc1c(C)[nH]c(=O)[nH]c1=O | -14.5% (inactive)
CCOC(=O)/C(=N\Nc1ccccc1)P(=O)(c1ccccc1)c1ccccc1 | 5.15% (inactive)
COc1ccc(C(CNC(=O)CSc2ccccc2C)N(C)C)cc1 (stereo unspecified) | 6.46% (inactive)
COC(=O)c1c(NC(=O)CSc2nnnn2-c2ccccc2)sc2c1CCC(C(C)(C)C)C2 (stereo unspecified) | 5.4% (inactive)
CC1CCC/C=C/C(=O)c2c(O)cc(O)cc2CC(=O)O1 (stereo unspecified) | -7.81% (inactive)
CC1CCCC=CC2CC(OC(=O)CN(C)C)CC2C(O)C=CC(=O)O1 (stereo unspecified) | 3.18% (inactive)
Cc1ccccc1NC(=O)/C(C#N)=C\c1cccnc1 | 16.7% (inactive)
COc1ccccc1NC(=O)/C(C#N)=C/c1cccnc1 | 4.24% (inactive)
CCCOc1ncnc2c1[nH]c1ccc(OC)cc12 | 5.1% (inactive)
Cc1cc(O)ccc1NC(=S)NC(=O)c1cncc(Br)c1 | 11% (inactive)
CC(C)CCNC(=O)c1cccc(C(=O)NCCC(C)C)c1 | 9.34% (inactive)
COc1cc(/C=N/N=C(\N)c2nonc2N)cc(OC)c1O | 19.5% (inactive)
COc1ccc(/C=N/N=C(\N)c2nonc2N)cc1OC | 0.88% (inactive)
C(=N\N=C\c1ccccc1)/c1ccccc1 | 5.71% (inactive)
Cc1ccc(/C=N/N=C/c2ccc(C)cc2)cc1 | 4.21% (inactive)
N/C(=N\N=C\c1cccc(O)c1)c1nonc1N | 7.37% (inactive)
COc1ccc(/C=N/N=C(\N)c2nonc2N)cc1 | 6.95% (inactive)
COc1ccc(C(=O)NN=C2CCCC2)cc1OC | -4.29% (inactive)
CC(C)NC(=O)N(C)C[C@H]1Oc2ccc(NC(=O)Cc3ccccc3)cc2C(=O)N([C@H](C)CO)C[C@@H]1C | -4.37% (inactive)
O=C(Nc1ccc(Cl)c(Cl)c1)N1N=CCC1c1ccccc1 (stereo unspecified) | 0.69% (inactive)

SMILES | inhibition
COc1ccc(-c2cc(C(F)F)n3ncc(C(=O)Nc4c(C)n(C)n(-c5ccccc5)c4=O)c3n2)cc1 | 5.73% (inactive)
COc1ccccc1NS(=O)(=O)c1cc(NC(=S)NCCN2CCOCC2)ccc1N1CCOCC1 | 21.5% (inactive)
Cc1ccc(S(=O)(=O)N2CCCCC2)cc1NC(=O)C1=NN(c2ccccc2)C(=O)CC1 | 4.16% (inactive)
c1ccc(OCc2nc3ccccc3s2)cc1 | 7.47% (inactive)
Fc1ccc(OCc2nc3ccccc3s2)cc1 | 3.88% (inactive)
O=c1oc2ccccc2c(O)c1Sc1c(O)c2ccccc2oc1=O | 16.1% (inactive)
COc1cc(C(=O)NCCCCc2ccccc2)cc(OC)c1OC | 5.47% (inactive)
COc1ncnc2c1ncn2CCCNCc1ccccn1 | 12.9% (inactive)
COC(=O)C(NC(C)=O)(Nc1sc2c(c1C(N)=O)CCCC2)C(F)(F)F (stereo unspecified) | 4.3% (inactive)
Cn1c(-c2ccc(F)cc2)cnc1NCc1ccc(F)cc1F | 29.6% (inactive)
Cn1c(-c2ccccc2)cnc1NCc1cc(Cl)ccc1O | 31.7% (inactive)
COc1ccc(CNc2ncc(-c3cccc([N+](=O)[O-])c3)n2C)c(OC)c1OC | 28.9% (inactive)
Cc1ccc(CNc2nc3ccccc3n2C)o1 | 8.19% (inactive)
Cn1c(-c2ccc(F)cc2)cnc1NCc1ccccc1F | 25.9% (inactive)
COc1ccc(CNc2ncc(-c3ccccc3)n2C)c2ccccc12 | 23.6% (inactive)
COc1ccc(CNc2ncc(-c3ccc(Cl)cc3)n2C)c(OC)c1OC | 16.9% (inactive)
COc1ccccc1CNc1ncc(-c2ccc(F)cc2)n1C | 28.3% (inactive)
COc1ccc(CNC(=O)c2ccc(Cn3nc(C)c([N+](=O)[O-])c3C)o2)cc1 | 5.77% (inactive)
Cc1cc(C)c(SSc2nnnn2-c2ccccc2)c(C)c1 | 27.2% (inactive)
CC1CN(C(=O)CCNC(=O)c2ccccc2Cl)CC(C)O1 (stereo unspecified) | 4.76% (inactive)
COC(=O)[C@H](C(C)C)N(Cc1ccccc1)S(=O)(=O)CCN1CCN(c2ccccc2)CC1 | 3.71% (inactive)
Cc1c(Br)c([N+](=O)[O-])nn1CC(=O)Nc1nccs1 | -2.73% (inactive)
COc1ccc(S(=O)(=O)NC(CC(=O)NC2CCCC2)c2ccco2)cc1 (stereo unspecified) | 5.91% (inactive)

Reference: PubChem BioAssay AID624330 (Southern Research Specialized Biocontainment Screening …, 2012)
